Laboratory results from paper PMC5540273 (PLoS ONE, 2017).
Values joined by “and” are separate entries in the source; they are usually repeats but may differ in a detail not shown here. Identical values can stand only once. Like-named read-outs stand apart in the source and are kept apart here.

Legend:
LKB1 = system: T1, LKB1; details: concentration: 1 μM, replicates: in singlicate, n = 1
T1 construct: gene STK11

LOK = system: T2, LOK; details: concentration: 1 μM, replicates: in singlicate, n = 1
T2 construct: gene STK10

LRRK2 = details: concentration: 1 μM, replicates: in singlicate; n = 1
LTK = details: concentration: 1 μM, replicates: in singlicate; n = 1
LYN = details: concentration: 1 μM, replicates: in singlicate, n = 1
LZK = system: T3, LZK; details: concentration: 1 μM, replicates: in singlicate, n = 1
T3 construct: gene MAP3K13

MAK = details: concentration: 1 μM, replicates: in singlicate, n = 1
MAP3K15 = details: concentration: 1 μM, replicates: in singlicate, n = 1
MAP3K1 = details: concentration: 1 μM, replicates: in singlicate, n = 1
MAP3K2 = details: concentration: 1 μM, replicates: in singlicate, n = 1
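Note: KINOMEscan kinase panel screen.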

| Compound | %Inh (LKB1) | %Inh (LOK) | %Inh (LRRK2) | %Inh (LTK) | %Inh (LYN) | %Inh (LZK) | %Inh (MAK) | %Inh (MAP3K15) | %Inh (MAP3K1) | %Inh (MAP3K2) | %Inh (LKB1; 1 µM) | %Inh (LOK; 1 µM) | %Inh (LYN; 1 µM) | %Inh (LZK; 1 µM) | %Inh (MAK; 1 µM) | %Inh (MAP3K15; 1 µM) | %Inh (MAP3K1; 1 µM) | %Inh (MAP3K2; 1 µM) |
| --- | --- | --- | --- | --- | --- | --- | --- | --- | --- | --- | --- | --- | --- | --- | --- | --- | --- | --- |
| O=C(NCCCN1CCCC1=O)c1cnc(NCc2cc(Cl)ccc2Cl)nc1NC1CCNCC1 | 0% | 4% | 0% | 0% | 1% | 0% | 84% | 0% | 0% | 79% |  |  |  |  |  |  |  |  |
| Fc1cccc(COc2ccc(Nc3ncnc4sc(-c5ccc[nH]5)cc34)cc2Cl)c1 [GW707818] | 17% | 28% | 0% | 1% | 0% | 82% | 36% | 0% | 4% | 0% |  |  |  |  |  |  |  |  |
| CC(C)(C)c1ccc(-n2cnc3c(N)ncnc32)cc1 [SKF-97263] | 0% | 2% | 22% | 6% | 5% | 0% | 8% | 16% | 8% | 1% |  |  |  |  |  |  |  |  |
| Nc1nc(-c2ccc3c(N)n[nH]c3c2)cc(N2CCCCC2)n1 [GSK2228768] | 0% | 0% | 0% | 0% | 0% | 0% | 17% | 0% | 0% | 0% |  |  |  |  |  |  |  |  |
| Cc1cccc(-c2nc(Nc3ccc4[nH]nnc4c3)c3ccccc3n2)n1 [GW867587] | 0% | 0% | 0% | 13% | 0% | 0% | 0% | 0% | 0% | 0% |  |  |  |  |  |  |  |  |
| CN1CCC(n2cnc(-c3ccc(F)cc3)c2-c2ccnc(NC3CCNCC3)n2)CC1 [SB-229482] | 27% | 0% | 0% | 0% | 15% | 0% | 29% | 0% | 4% | 0% |  |  |  |  |  |  |  |  |
| FC(F)(F)c1ccc(-c2cc(-c3c[nH]nc3-c3ccccn3)ccn2)cc1 [GW599550] | 12% | 0% | 7% | 21% | 0% | 29% | 11% | 0% | 5% | 0% |  |  |  |  |  |  |  |  |
| Cl.O=S(=O)(c1cccc(F)c1)c1ccc(Nc2ncnc3cc(Br)sc23)cc1Cl [GSK306886] | 10% | 6% | 0% | 0% | 0% | 0% | 10% | 0% | 24% | 7% |  |  |  |  |  |  |  |  |
| COC(=O)c1cccc(NC(=O)NCCNc2ccnc(Nc3ccc(F)cc3)n2)c1 [GSK1379883] | 16% | 0% | 0% | 0% | 0% | 1% | 26% | 0% | 0% | 0% |  |  |  |  |  |  |  |  |
| COC(=O)c1c(-c2ccccc2)c2cc(Cl)ccc2c(=O)n1Cc1ccc(S(C)(=O)=O)cc1 | 0% | 4% | 2% | 0% | 20% | 0% | 5% | 20% | 0% | 0% |  |  |  |  |  |  |  |  |
| CN1c2ccc(-c3ccc(C(=O)NCCO)cc3)cc2-c2[nH]ncc2S1(=O)=O | 21% | 31% | 73% | 9% | 22% | 0% | 0% | 11% | 9% | 36% |  |  |  |  |  |  |  |  |
| CCCc1ccc(S(=O)(=O)NC2CCN(c3ccnc(Nc4ccc(OC)cc4)n3)C2)cc1 (stereo not drawn) [GSK1379737] | 6% | 0% | 0% | 100% | 0% | 25% | 16% | 0% | 1% | 1% |  |  |  |  |  |  |  |  |
| Cl.c1ccc(Cn2ccc3cc(Nc4ncnc5ccccc45)ccc32)cc1 [GW275568] | 0% | 32% | 0% | 6% | 0% | 35% | 25% | 0% | 0% | 0% |  |  |  |  |  |  |  |  |
| CCn1c(-c2ccncc2)nc2cnccc21 [SB-735216] | 0% | 0% | 0% | 0% | 19% | 59% | 12% | 47% | 10% | 6% |  |  |  |  |  |  |  |  |
| CCC(CC)(CC)n1cnc2c(N)ncnc21 [SKF-97620] | 70% | 23% | 9% | 6% | 0% | 36% | 12% | 24% | 21% | 40% |  |  |  |  |  |  |  |  |
| COc1ccc(NC(=O)c2ccc(-c3cc(-c4nnc(C)o4)ccc3C)cc2)cc1 [GW595885] | 0% | 0% | 42% | 0% | 32% | 12% | 47% | 0% | 2% | 1% |  |  |  |  |  |  |  |  |
| O=C(CCO)NCCn1ccc2ncnc(Nc3ccc(Oc4cccc(C(F)(F)F)c4)c(Cl)c3)c21 | 39% | 72% | 0% | 0% | 8% | 0% | 0% | 0% | 0% | 0% |  |  |  |  |  |  |  |  |

| Compound | %Inh (LKB1) | %Inh (LOK) | %Inh (LRRK2) | %Inh (LTK) | %Inh (LYN) | %Inh (LZK) | %Inh (MAK) | %Inh (MAP3K15) | %Inh (MAP3K1) | %Inh (MAP3K2) | %Inh (LKB1; 1 µM) | %Inh (LOK; 1 µM) | %Inh (LYN; 1 µM) | %Inh (LZK; 1 µM) | %Inh (MAK; 1 µM) | %Inh (MAP3K15; 1 µM) | %Inh (MAP3K1; 1 µM) | %Inh (MAP3K2; 1 µM) |
| --- | --- | --- | --- | --- | --- | --- | --- | --- | --- | --- | --- | --- | --- | --- | --- | --- | --- | --- |
| COc1ccc(-c2oc3ncnc(N)c3c2-c2ccc(OC)cc2)cc1 [SB-589132] | 28% | 0% | 33% | 0% | 4% | 51% | 11% | 0% | 10% | 0% |  |  |  |  |  |  |  |  |
| Cn1ccc2ncnc(Oc3ccc(NC(=O)Nc4cccnc4)c(Cl)c3)c21 | 11% | 35% | 0% | 6% | 5% | 0% | 0% | 0% | 0% | 0% |  |  |  |  |  |  |  |  |
| CCc1nc(-c2cccc(N(C)S(=O)(=O)c3ccccc3)c2)c(-c2ccnc(Nc3ccc(N4CCN(C(C)=O)CC4)nc3)n2)s1 [GSK1645895] | 4% | 15% | 0% | 0% | 4% | 0% | 22% | 0% | 22% | 0% |  |  |  |  |  |  |  |  |
| COc1ccc(-c2nc3n(c2-c2ccncc2)CCC3)cc1 [SKF-104493] |  |  | 0% | 2% |  |  |  |  |  |  | 27% and 21% | 19% and 11% | 9% and 0% | 0% and 5% | 19% and 0% | 3% and 4% | 11% and 1% | 6% and 0% |
| N#Cc1ccc(Oc2ccc(Nc3ncnc4cc[nH]c34)cc2Cl)cc1 | 29% | 18% | 0% | 6% | 0% | 0% | 13% | 43% | 0% | 9% |  |  |  |  |  |  |  |  |
| Cc1ccc(C)c(NC(=O)NCCNc2ccnc(Nc3ccc(F)cc3)n2)c1 [GSK1379878] | 14% | 0% | 0% | 0% | 0% | 0% | 22% | 0% | 0% | 0% |  |  |  |  |  |  |  |  |
| COc1cc2ncnc(Nc3ccc(OCc4ccccc4Br)c(Cl)c3)c2cc1OC.Cl [GI261590] | 0% | 96.6% | 0% | 14% | 30% | 10% | 33% | 0% | 4% | 0% |  |  |  |  |  |  |  |  |
| COc1ccc(Nc2nccc(N3CCC(NC(=O)Nc4ccc5c(c4)OCO5)C3)n2)cc1 (stereo not drawn) [GSK1379745] | 4% | 0% | 1% | 18% | 1% | 39% | 20% | 3% | 12% | 14% |  |  |  |  |  |  |  |  |
| Fc1ccc(Nc2nccc(-c3c(-c4ccc(Cl)cc4)nn4ncccc34)n2)cc1F [GW829058] | 8% | 28% | 0% | 6% | 24% | 5% | 12% | 24% | 22% | 27% |  |  |  |  |  |  |  |  |
| O=C(Nc1ccccc1F)NC1CCN(c2ccnc(Nc3ccc(F)cc3)n2)C1 (stereo not drawn) [GSK1379722] | 0% | 0% | 39% | 0% | 0% | 23% | 12% | 0% | 5% | 1% |  |  |  |  |  |  |  |  |
| NC(=O)c1sc(-n2cnc3ccccc32)cc1OCc1ccccc1F [GSK1024306] | 0% | 63% | 29% | 5% | 0% | 27% | 13% | 0% | 59% | 0% |  |  |  |  |  |  |  |  |
| CNc1nccc(-c2c(-c3ccc(F)cc3)ncn2C2CCN(C)CC2)n1 [SB-222903] | 0% | 3% | 0% | 0% | 0% | 0% | 0% | 0% | 0% | 0% |  |  |  |  |  |  |  |  |
| Fc1ccc(-c2ncn(CCCNCc3ccccc3)c2-c2ccncc2)cc1 | 27% | 19% | 0% | 0% | 22% | 12% | 5% | 10% | 15% | 0% |  |  |  |  |  |  |  |  |
| C[C@H]1CC[C@@H](C(=O)Nc2ccccc2)CN1c1cc(-c2ccc3c(N)n[nH]c3c2)nc(N)n1 [GSK2283293] | 15% | 0% | 0% | 0% | 0% | 0% | 12% | 0% | 0% | 0% |  |  |  |  |  |  |  |  |
| CC(=O)Nc1n[nH]c2ncc(-c3ccccc3)cc12 [SB-548492] | 25% | 0% | 0% | 5% | 0% | 0% | 51% | 11% | 27% | 16% |  |  |  |  |  |  |  |  |
| O=C(Nc1n[nH]c2nc(-c3ccco3)c(Br)cc12)c1ccc(CN2CCCC2)cc1.O=C(O)[C@H](O)[C@@H](O)C(=O)O [SB-742352] | 0% | 14% | 0% | 21% | 50% | 0% | 20% | 0% | 0% | 0% |  |  |  |  |  |  |  |  |
